According to PubChem BioAssay (EPA / NIEHS):
Inconclusive results are not listed. The source made the active and inactive calls. How the source made its calls, unless noted: active means hit-call score of the fitted dose curve at least 0.9, where 1 is the maximum; inconclusive means response in the unintended direction; inactive means score below 0.9.

How the values were obtained:
SERPINA7 (gene 6906) = assay: CCTE_GLTED_hTBG: CCTE's human Thyroxine-binding Globulin (TBG) Inhibition Assay, Great Lakes Toxicology and Ecology Division (GLTED) Lab (AID 2284343);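 further: active chemicals lower fluorescence versus DMSO baseline by displacing probe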
How it was run: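 Human thyroxine-binding globulin was exposed to each chemical for 2 hours, during which the ANSA probe could be displaced. Fluorescence was then measured at 380/475 nm, and loss of signal was analysed relative to DMSO.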

[1] = CCTE_Deisenroth_H295R-HTRF_384WELL_ESTRADIOL: CCTE's H295R-HTRF Assay Evaluation of Estradiol Concentration, Deisenroth Lab (AID 2284361; active means hit-call score of the fitted dose curve at least 0.9, where 1 is the maximum; inactive means score below 0.9); conditions: actives raise or lower the signal
How it was run: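 Estradiol secreted into medium by H295R adrenocortical cells, quantified by HTRF after 48 h dosing over a nine-point 0.001 - 100 uM final range; gain or loss versus DMSO. Parallel ATP-luminescence viability readout; n=5 experiments.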

[2] = CCTE_Deisenroth_H295R-HTRF_384WELL_TESTOSTERONE: CCTE's H295R-HTRF Assay Evaluation of Testosterone Concentration, Deisenroth Lab (AID 2284373; active means hit-call score of the fitted dose curve at least 0.9, where 1 is the maximum; inactive means score below 0.9); conditions: actives raise or lower the signal
How it was run: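 Secreted testosterone was quantified by HTRF immunoassay of medium from human adrenocortical H295R cells after 48 h chemical exposure at 0.001–100 uM final. Gain or loss was fitted against DMSO. ATP-based viability was read on matched wells, five experimental replicates.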

[3] = CCTE_Deisenroth_H295R-HTRF_384WELL_CTOX: Cytotoxicity Assessment in CCTE's H295R-HTRF Assay, Deisenroth Lab (AID 2284380)
How it was run: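 Luminescent ATP viability readout (CellTiter-Glo 2.0), multiplexed on plates used for hormone sampling, after 48 h chemical exposure. Human H295R cells; final concentrations 0.001–100 uM in nine steps, technical triplicates, five experiments; DMSO baseline.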

[4] = TAMU_PeakParms_SingleDonor1434_Asystole: Texas A&M University (TAMU) 1.5-hr Human Induced Pluripotent Stem Cell (iPSC)-derived Cardiomyocytes Calcium (Ca+2) Flux Assay for Cardiotoxicity: Asystole (quiescence of beating) (AID 2284328)
How it was run: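 Human iPSC-derived cardiomyocytes (donor 1434) were exposed to 0.2, 1, 10 and 100 uM compound in 0.5% DMSO for 90 min at 37C. Ca2+-dye fluorescence gave average peak frequency; POD is EC95, a 95% beat-rate drop versus DMSO.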

[5] = CCTE_Padilla_ZF_Score.General: CCTE's 144 Hour Post-fertilization zebrafish Assay Score for General Malformation, Padilla Lab (AID 2284411; active means hit-call score of the fitted dose curve at least 0.9, where 1 is the maximum; inactive means score below 0.9)
How it was run: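 Malformation, death and hatching were scored at 6 dpf by two blinded observers under a stereo microscope. Embryos were dosed singly from 6-8 hpf in sealed plates of 10% Hanks' at 26C and rinsed on 5 dpf; DMSO baseline.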

SRD5A2 (gene 6716) = assay: CCTE_Deisenroth_5AR_NBTE_ratio: CCTE's 5alpha-reductase NanoBRET Target Engagement Assay - Ratio, Deisenroth Lab (AID 2284322; active means hit-call score of the fitted dose curve at least 0.9, where 1 is the maximum; inactive means score below 0.9); conditions: actives raise or lower the signal
How it was run: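 HEK293T cells transiently expressing an SRD5A2-NanoLuc fusion (20 h post-transfection) were exposed to test chemical (10 nM - 29.9 uM, 8 points) for 3 h, then testosterone tracer for a further 2 h. Acceptor/donor BRET ratio was fitted bidirectionally against DMSO baseline.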

[6] = VALA_TUBHUV_Antagonist_TubuleLength: VALA Sciences human Umbilical Vein Endothelial Tubule Formation (TUBHUV) Antagonism Assay (AID 2284325)
How it was run: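 Tubule length was imaged via CD31 immunofluorescence after a further 3-day compound exposure in 10 ng/ml VEGF, following 3-day pre-culture of HUVEC with HDF at 1:3. Vehicle 0.1% DMSO; suramin (100 uM) inhibition control.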

[7] = VALA_MIGHUV1_ScratchOnly_WoundArea: VALA Sciences human Umbilical Vein Endothelial Cell Migration (MIGHUV) Assay, Area of Scratch Wound Inhibited Recovery (AID 2284336)
How it was run: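 Wound area remaining after 24 h recovery imaged by Hoechst nuclear fluorescence in scratched HUVEC cultures, chemicals added within 30 min of scratching across a 6-point series. Gain of signal fitted against 0.1% DMSO; cytochalasin D positive control.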

[8] = VALA_TUBHUV_Agonist_TubuleLength: VALA Sciences human Umbilical Vein Endothelial Tubule Formation (TUBHUV) Agonism Assay (AID 2284337)
How it was run: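 Tubule length quantified by CD31 immunofluorescence imaging after fixation. HUVEC-HDF co-cultures (1:3) pre-grown 3 days with 10 ng/ml VEGF, then dosed 3 days in VEGF medium; 0.1 % DMSO vehicle baseline.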

[9] = VALA_TUBIPS_Agonist_CellCount: Viability Assessment in the VALA Sciences human iPS-derived Endothelial Tubule Formation (TUBIPS) Agonism Assay (AID 2284338)
[10] = IUF_NPC1_cytotoxicity_72hr: Cytotoxicity Assessment at 72 hours in the Leibniz Research Institute for Environmental Medicine (IUF) Neural Progenitor Cell Proliferation Assay (NPC1) (AID 2284332);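 further: rising LDH signal means more cytotoxicity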
How it was run: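 Membrane-integrity loss is scored from LDH released into the medium, detected as resorufin fluorescence, with activity fitted upward relative to baseline. Test material stays on human fetal-derived progenitor spheres for 72 h.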

[11] = CCTE_Mundy_HCI_iCellGluta_NOG_NeuronCount: CCTE's Neurite Outgrowth Assay in iCellGluta cells for Neuron Count, Mundy Lab (AID 2284340);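 further: cells fixed about 48 h after compound addition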
How it was run: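 Neuron count read by automated high-content imaging of Hoechst 33342 and betaIII-tubulin/Alexa Fluor-488 labelling in human iPSC glutamatergic neurons. Activity fitted relative to DMSO.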

[12] = CCTE_Mundy_HCI_iCellGluta_NOG_NeuriteCount: CCTE's Neurite Outgrowth Assay in iCellGluta cells for Neurite Count, Mundy Lab (AID 2284342);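 further: chemical exposure about 48 hours starting 2 hours after plating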
[13] = VALA_MIGHUV1_ScratchOnly_CellCount: Viability Assessment in the VALA Sciences human Umbilical Vein Endothelial Cell Migration (MIGHUV) Assay, Scratch Wound Inhibited Recovery (AID 2284327)
How it was run: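 Hoechst-stained nuclei in the scratch wound were counted by high-content imaging after a 24 h recovery period. Scratched HUVEC monolayers received 6-point concentration series, triplicate, in 0.1% DMSO, fit against DMSO.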

[14] = test system: Brachyury (BRA) Protein Expression, Deisenroth Lab, TBXT (gene 6862); assay: CCTE_Deisenroth_DEVTOX-GLR_legacy_Bra: (Legacy) CCTE's DevTox GLR-Endo Assay Evaluation of Brachyury (BRA) Protein Expression, Deisenroth Lab (AID 2284329; active means hit-call score of the fitted dose curve at least 0.9, where 1 is the maximum; inactive means score below 0.9)
How it was run: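 High-content imaging of fixed RUES2-GLR cells after a 48-hour differentiation with two compound exposures yields percent cells whose Bra signal exceeds pluripotent control median by 5x BMAD; values are baseline-corrected to DMSO.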

[15] = CCTE_Deisenroth_DEVTOX-GLR_legacy_CellCount: (Legacy) Viability Assessment in CCTE's DevTox GLR-Endo Assay, Deisenroth Lab (AID 2284331; active means hit-call score of the fitted dose curve at least 0.9, where 1 is the maximum; inactive means score below 0.9); conditions: actives raise or lower the signal
How it was run: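 Nuclei count by fluorescence high-content imaging (5 fields/well) after 48 h differentiation of RUES2-GLR cells. Two exposures, 24 h apart; 1 nM - 200 uM series; n=4. Bidirectional fit vs DMSO.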

[16] = test system: SRY-box transcription factor 17 (SOX17) Protein Expression, Deisenroth Lab, SOX17 (gene 64321); assay: CCTE_Deisenroth_DEVTOX-GLR_legacy_Sox17: (Legacy) CCTE's DevTox GLR-Endo Assay Evaluation of SRY-box transcription factor 17 (SOX17) Protein Expression, Deisenroth Lab (AID 2284341; active means hit-call score of the fitted dose curve at least 0.9, where 1 is the maximum; inactive means score below 0.9); conditions: actives raise or lower the signal
How it was run: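 RUES2-GLR human pluripotent cells, seeded 24 h, then differentiated 48 h in defined media with two chemical exposures 24 h apart (1 nM - 200 uM, 10 points). Sox17+ fraction from high-content fluorescence imaging; bidirectional fit versus 0.2% DMSO.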

[17] = test system: SRY-box transcription factor 2 (SOX2) Protein Expression, Deisenroth Lab, SOX2 (gene 6657); assay: CCTE_Deisenroth_DEVTOX-GLR_legacy_Sox2: (Legacy) CCTE's DevTox GLR-Endo Assay Evaluation of SRY-box transcription factor 2 (SOX2) Protein Expression, Deisenroth Lab (AID 2284346; active means hit-call score of the fitted dose curve at least 0.9, where 1 is the maximum; inactive means score below 0.9)
How it was run: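 Two exposures, 24 h apart, during 48 h defined-media differentiation of seeded RUES2-GLR cells; nuclei-stained cells imaged. Sox2 positivity called at 5x BMAD above endoderm control median, DMSO median subtracted.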

[18] = VALA_TUBIPS_Antagonist_CellCount: Viability Assessment in the VALA Sciences human iPS-derived Endothelial Tubule Formation (TUBIPS) Antagonism Assay (AID 2284335)

## O=C(c1ccccc1)C1CCCCC1
SERPINA7 (gene 6906)
  AC50: 50 µM (active)

## CCCCOCCOCCOCc1cc2c(cc1CCC)OCO2
[1]
  outcome: inactive
[2]
  outcome: inactive
[3]
  outcome: inactive

## COCCO
[4]
  outcome: inactive
[5]
  outcome: inactive

## CCN(Cc1c(F)cccc1Cl)c1c([N+](=O)[O-])cc(C(F)(F)F)cc1[N+](=O)[O-]
SERPINA7 (gene 6906)
  AC50: 0.62 µM (active)

## CC(C)CCCCCCc1ccc(O)cc1
SRD5A2 (gene 6716)
  outcome: inactive
[6]
  outcome: inactive
[7]
  outcome: inactive
[8]
  outcome: inactive
[9]
  outcome: inactive
SERPINA7 (gene 6906)
  AC50: 5.2 µM (active)

## CCC(C)OC(=O)N1CCCCC1CCO (stereo not drawn)
[5]
  outcome: inactive

## CC(=O)[C@H]1CC[C@H]2[C@@H]3CCC4=CC(=O)CC[C@]4(C)[C@H]3CC[C@]12C
[4]
  outcome: inactive

## COC(=O)CSc1cc(N=c2sc(=O)n3n2CCCC3)c(F)cc1Cl
SERPINA7 (gene 6906)
  AC50: 25.9 µM (active)

## Cc1nn(C)c(Oc2ccccc2)c1C=NOCc1ccc(C(=O)OC(C)(C)C)cc1
[10]
  outcome: inactive
[11]
  AC50: 6.47 µM (active)
[12]
  AC50: 1.39 µM (active)

## N[C@@H](Cc1cc(I)c(Oc2ccc(O)c(I)c2)c(I)c1)C(=O)O
[6]
  outcome: inactive
[7]
  outcome: inactive
[8]
  outcome: inactive
[9]
  outcome: inactive

## O=C(O)C1(C(=O)Nc2ccc(Cl)cc2Cl)CC1
SERPINA7 (gene 6906)
  AC50: 66 µM (active)

## C=CCOC(Cn1ccnc1)c1ccc(Cl)cc1Cl (stereo not drawn)
[1]
  AC50: 0.447 µM (active)
[2]
  AC50: 1.87 µM (active)
[3]
  AC50: 84.6 µM (active)

## CSC(=O)c1cccc2nnsc12
[10]
  outcome: inactive
[12]
  outcome: inactive

## O=C(O)c1ccccc1
SRD5A2 (gene 6716)
  outcome: inactive
[4]
  outcome: inactive
[10]
  outcome: inactive

## S=C(S)NCCNC(=S)S.[Mn+2].[S-]C([S-])=NCCN=C([S-])[S-].[Zn+2]
[6]
  outcome: inactive
[13]
  outcome: inactive
[10]
  outcome: inactive
[7]
  outcome: inactive
[9]
  outcome: inactive
[11]
  outcome: inactive
[12]
  outcome: inactive

## CCCCC(CC)COC(=O)c1ccccc1C(=O)O (stereo not drawn)
[14]
  outcome: inactive
[15]
  AC50: 112 µM (active)
[16]
  AC50: 100 µM (active)
SERPINA7 (gene 6906)
  AC50: 18.3 µM (active)
[17]
  outcome: inactive

## S=C([S-])NCCNC(=S)[S-].[Mn+2]
[10]
  outcome: inactive

## CCCN(CCC)C(=O)SCC
[10]
  outcome: inactive
[11]
  outcome: inactive
[12]
  outcome: inactive

## CCN(CC)C(=O)c1cccc(C)c1
[10]
  outcome: inactive
[11]
  outcome: inactive
[12]
  outcome: inactive

## OB(O)O
[14]
  outcome: inactive
[15]
  outcome: inactive
[16]
  outcome: inactive
[17]
  outcome: inactive

## N#CSCSc1nc2ccccc2s1
SERPINA7 (gene 6906)
  AC50: 33.2 µM (active)

## CC(=O)S[C@@H]1CC2=CC(=O)CC[C@]2(C)[C@H]2CC[C@@]3(C)[C@@H](CC[C@@]34CCC(=O)O4)[C@H]12
[1]
  outcome: inactive
[2]
  AC50: 1.28 µM (active)
[3]
  outcome: inactive

## C#CCOC(=O)[C@@H](C)Oc1ccc(Oc2ncc(Cl)cc2F)cc1
[10]
  outcome: inactive
[11]
  outcome: inactive
[12]
  AC50: 34 µM (active)

## COc1c(Cl)ccc(Cl)c1C(=O)O
SERPINA7 (gene 6906)
  AC50: 47.7 µM (active)

## CCCN(CCC)c1c([N+](=O)[O-])cc(C(F)(F)F)c(N)c1[N+](=O)[O-]
SERPINA7 (gene 6906)
  AC50: 0.322 µM (active)

## CC1(C)C(C=C(Cl)Cl)C1C(=O)OCc1cccc(Oc2ccccc2)c1 (stereo not drawn)
SRD5A2 (gene 6716)
  outcome: inactive
[4]
  outcome: inactive

## c1ccc2[nH]c(-c3cscn3)nc2c1
[4]
  outcome: inactive

## O=C(Nc1ccc([N+](=O)[O-])cc1Cl)c1cc(Cl)ccc1O
SRD5A2 (gene 6716)
  outcome: inactive
SERPINA7 (gene 6906)
  outcome: inactive

## CC(C)(c1ccc(O)cc1)c1ccc(O)cc1
[6]
  AC50: 75.1 µM (active)
[4]
  outcome: inactive
[14]
  AC50: 49.5 µM (active)
[15]
  AC50: 35.6 µM (active)
[10]
  outcome: inactive
[18]
  outcome: inactive
[7]
  outcome: inactive
[9]
  outcome: inactive
[16]
  AC50: 51.4 µM (active)
SERPINA7 (gene 6906)
  AC50: 12.4 µM (active)
[17]
  AC50: 50.7 µM (active)
[1]
  AC50: 37 µM (active)
[2]
  AC50: 0.804 µM (active)
[3]
  AC50: 15 µM (active)
